High-throughput results (PubChem BioAssay)
Rows were chosen to be rich in hits. Some 0.44% of all compounds tested hit in one or more screens of this group.
S aureus QS inh: blocks AIP-induced quorum sensing reporter in S. aureus. S. aureus RN6390 RNAIII-GFP reporter, flow cytometry 3 h. inhibition, % at 2 µM. 0.3% of 24,000 active. AID 527;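 active means share of bacteria positive for the green fluorescent reporter and its mean brightness both inhibited by 50% or more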
Proteasome disasm: blocks ATP-dependent breakdown of the yeast 26S proteasome. anti-FLAG beads, GFP-proteasome disassembly, flow cytometry. inhibition of disassembly, % (concentration not given with the values). 0.2% of 24,000 active. AID 751;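 active means inhibition of disassembly above about 33%, limit read from the data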;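 further: higher percent means more bead fluorescence retained so stronger block of disassembly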
A number is an active result; - = inactive.

SMILES	S aureus QS inh	Proteasome disasm
Cn1cccc1Cc1nnc(SCC(=O)Nc2ccccc2)n1-c1ccc(F)cc1	60.6	-
Cc1nnc2ccc(N3CCC(C(N)=O)(N4CCCCC4)CC3)nn12	-	-
COc1cc(C)c(S(=O)(=O)NCc2ccc3c(c2)OCO3)cc1C	-	-
CCc1c(C)sc(NC(=O)c2cc(C)on2)c1C#N	90.5	-
Cc1ccc(/C=c2\s/c(=C(/C#N)C(=O)N3CCCC3)n(Cc3ccco3)c2=O)s1	-	-
Nc1c(C(O)(C(F)(F)F)C(F)(F)F)ccc2ccccc12	62.8	-
Cn1cccc1Cc1nnc(SCC(=O)Nc2ccc(F)cc2)n1-c1ccc(F)cc1	-	-
COc1cccc(-c2nn(C)c3sc(C(=O)Nc4ccc5c(c4)OCCO5)cc23)c1	82.1	-
C=CCN(C(=O)CNC(=O)c1ccco1)C(C(=O)NC1CCCCC1)c1ccccc1F (configuration not stated)	-	-
Cc1cc(NC(=O)C2CCCCC2)nc2c1c(=O)oc1ccccc12	-	-
Cc1onc(-c2ccccc2Cl)c1C(=O)N1CCN=C1SCc1cccnc1	-	-
Cc1ccc(S(=O)(=O)c2c(C)nn(C(C)(C)C)c2OC(=O)c2ccc(Br)o2)cc1	51.7	-
CCOC(=O)Cn1c(=O)oc2cc(S(=O)(=O)Nc3ccc(N(CC)CC)cc3C)ccc21	90.2	-
CCOC(=O)c1cnn(CCOC(=O)C2CC2)c1NC(=O)C1CC1	-	-
Cn1c2ccccc2c(=O)n2c(=O)c3ccccc3cc12	-	-
Cn1c(=O)n(CCc2ccccc2)c(=O)c2c1nc1n2CCN1Cc1ccco1	95.5	-
COc1ccc(CNC(=O)c2cc(C3CC3)on2)cc1	-	-
CC(=O)c1ccccc1OCCn1nnc(-c2ccc(C)cc2)n1	-	-
CCOC(=O)C1CCCN(C(=O)C2CCN(S(=O)(=O)c3cnc[nH]3)CC2)C1 (configuration not stated)	-	-
Cc1cc(NC(=O)C2CCCC2)nc2c1c(=O)oc1ccccc12	54.1	-
CCC(Sc1nc2ccccc2c(=O)n1CC1CCCO1)C(=O)NCc1cccnc1 (configuration not stated)	-	-
CC(=O)Oc1c(S(=O)(=O)c2ccc(C)cc2)c(C)nn1C(C)(C)C	77.6	-
CC1CCN(S(=O)(=O)c2ccc3c(c2)oc(=O)n3CC(=O)NCc2ccc3c(c2)OCO3)CC1	66.6	-
CCOC(=O)CCC(=O)O[C@H]1[C@H](O[C@@H]2[C@@H](C)[C@H](O[C@H]3C[C@@](C)(OC)[C@@H](O)[C@H](C)O3)[C@@H](C)C(=O)O[C@H](CC)[C@@](C)(O)[C@H](O)[C@@H](C)C(=O)[C@H](C)C[C@@]2(C)O)O[C@H](C)C[C@@H]1N(C)C	51.8	-
Cc1c(C(=O)NCc2ccc3c(c2)OCO3)oc2ccc(S(=O)(=O)N3CCC(C)CC3)cc12	-	-
SMILES	S aureus QS inh	Proteasome disasm
CCOc1ccccc1-n1c(SCC(=O)NC2CCCC2)nnc1-c1ccoc1C	-	-
COc1ccc(CNC(=O)c2onc(C)c2Cl)cc1	-	124.2
N#Cc1c(-c2ccccc2)nc(N2CCCCCC2)[nH]c1=O	-	-
COc1cccc(-c2nn(C)c3sc(C(=O)NCc4ccccn4)cc23)c1	-	-
CCOC(=O)c1ccc(NS(=O)(=O)c2cnc[nH]2)cc1	-	-
CCOc1ccc(C2N(c3ccc(OC)cc3)C(=O)C3CCCN32)cc1OC (configuration not stated)	-	-
CCNc1c2c3c(cccc3n(C)c1=O)C(=O)c1ccccc1-2	-	58.8
CCOc1ccc(C2N(c3ccc(F)cc3)C(=O)C3CCCN32)cc1OC (configuration not stated)	-	50.9
COc1ccccc1/C=c1\sc2nc(-c3ccco3)nn2c1=O	-	-
O=C(Nc1ccccc1)C1=C(O)CC(c2ccoc2)CC1=Nc1ccccc1 (configuration not stated)	-	-
C=CCNC1=C(Cl)C(=O)N(c2ccccc2Cl)C1=O	-	-
O=C(CN1CCN(Cc2ccc(Cl)cc2)C1=O)NCCN1CCCC1	-	48.6
CCOC(=O)Cn1c(=O)oc2cc(S(=O)(=O)Nc3cc(OCC)ccc3OCC)ccc21	-	-
COc1ccc2nc(CC(C)(C)CC(=O)O)c[n+]([O-])c2c1	-	-
CCOc1ccc(/C=c2\sc3nc(-c4ccco4)nn3c2=O)cc1OCC	-	41.7
CCN(CC)c1ccc(-c2c(C#N)c(N)nc(OC)c2C#N)cc1	-	56.7
CCOC(=O)CSC1=Nc2ccccc2C2=NC(CC(=O)NCc3cccs3)C(=O)N12 (configuration not stated)	-	-
COc1ccc(OC)c(Nc2nc(-c3cccs3)cs2)c1	-	-
O=C(C1CCCN(S(=O)(=O)c2cccc3cccnc23)C1)N1CCN(c2ccccc2F)CC1 (configuration not stated)	-	-
Cc1cccc(Cn2c(SCC(=O)Nc3ccccc3)nc3c2c(=O)[nH]c(=O)n3C)c1	-	-
Cc1ccc(S(=O)(=O)c2c(C)nn(C(C)(C)C)c2OC(=O)c2ccco2)cc1	-	-
NS(=O)(=O)c1ccc(C(=O)O)cc1	-	-
Cc1ccc(C)c(Cn2c(=O)c3c(nc4n3CCN4Cc3ccco3)n(C)c2=O)c1	-	-
O=C(CN1C(=O)C2CC=C(Cl)CC2C1=O)Nc1ccc(C(=O)O)cc1 (configuration not stated)	-	-
CCCc1cc(C(=O)Nc2sc(C)c(CC)c2C#N)no1	-	-
SMILES	S aureus QS inh	Proteasome disasm
Cc1ccc(CCN2CC(C(=O)NCCCN3CCOCC3)CC2=O)cc1 (configuration not stated)	-	-
CC(C)N=c1cc2n(-c3ccc(Cl)cc3)c3ccccc3nc-2cc1Nc1ccc(Cl)cc1	70.5	-
CCN(CC)S(=O)(=O)c1ccc(Br)c(OC)c1	-	-
CC1(C)S[C@@H]2[C@H](NC(=O)C(C(=O)O)c3ccccc3)C(=O)N2[C@H]1C(=O)O (some centres not stated)	-	-
CC(C)C(=O)N1CCN(c2nc(-c3ccccc3)c3c(c2C#N)CCCC3)CC1	57.3	-
O=C(c1ccc(-c2ccccc2)cc1)N1CCN(c2ncccn2)CC1	-	-
COc1ccc(Nc2nc(-c3sc(N)nc3C)cs2)cc1	56.2	-
COCCSc1ccccc1C(=O)Nc1nncs1	-	-
CCCSc1nc(N)c(C#N)c(-c2ccc(C)cc2)c1C#N	-	-
Cc1ccc(S(=O)(=O)c2c(C)nn(C(C)(C)C)c2OC(=O)C(C)(C)C)cc1	-	-
CCOCCCNC(=O)C(NC(=O)CC1NC(=O)NC1=O)c1ccc(Cl)cc1 (configuration not stated)	-	-
O=C(CN1CCN(Cc2ccccc2)C1=O)NCc1ccc(Cl)cc1	-	-
CC1(C)S[C@@H]2[C@H](NC(=O)[C@H](N)c3ccccc3)C(=O)N2[C@H]1C(=O)O	50.3	-
COc1ccc(NC(=O)CCNC(=O)Cn2cnc3ccccc3c2=O)c(OC)c1	-	-
CN(CCCNC(=O)C1CCC(=O)N1Cc1ccc(F)cc1)c1ccccc1 (configuration not stated)	-	-
O=C(Nc1ccccc1)C1=C(O)CC(c2ccco2)CC1=Nc1ccccc1 (configuration not stated)	-	47.4
CC1CCCCN1C(=O)Cn1c(=O)n(CCC(=O)NCc2ccco2)c(=O)c2sccc21 (configuration not stated)	-	-
